Five molecules from PubChem BioAssay (NCI) can be followed below.

Experiment [1] can be described thus: NCI Yeast Anticancer Drug Screen. Data for the rad50 strain (AID 155).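 Note: 0% = growth of vehicle-only cultures of the same strain.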 Particulars: S. cerevisiae rad50 strain growth inhibition, active compounds read high. In a few lines: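 Yeast carrying a defined DNA repair defect were exposed to test compounds, and growth was compared with vehicle-treated controls to give percent inhibition.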
Experiment [2] in a line: NCI Yeast Anticancer Drug Screen. Data for the mec2-1 strain (AID 157). Particulars: S. cerevisiae mec2-1 strain, active compounds read high. In a few lines:
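Growth inhibition is read against vehicle-treated controls after compound exposure of the mec2-1 yeast strain, which is defective in DNA damage repair or cell cycle control.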

A short description of experiment [3]: NCI Yeast Anticancer Drug Screen. Data for the sgs1 mgt1 strain (AID 161).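 Note: 0% = growth of cultures given vehicle only.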 The conditions noted are these: S. cerevisiae sgs1 mgt1 strain, active compounds read high. The gist of the method: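 Percent growth inhibition was derived by comparing compound-exposed mutant yeast with vehicle-exposed cultures. The strain carries alterations in DNA damage repair.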
Experiment [4] in a line: NCI Yeast Anticancer Drug Screen. Data for the cln2 rad14 strain (AID 165).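 Note: 0% = growth equal to vehicle treated cultures.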 Particulars: S. cerevisiae cln2 rad14 strain, active compounds read high. The gist of the method:
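Growth inhibition, relative to vehicle-treated controls, is the read-out. The test organism is a yeast strain with defined genetic alterations, cln2 rad14.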

Experiment [5] in a line: NCI Yeast Anticancer Drug Screen. Data for the bub3 strain (AID 167). The conditions noted are these: S. cerevisiae bub3 mutant strain, active compounds read high. The gist of the method:
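Compounds were applied to a genetically altered yeast strain carrying a cell-cycle control defect. Growth inhibition was scored against vehicle-treated controls.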

A short description of experiment [6]: NCI Yeast Anticancer Drug Screen. Data for the mlh1 rad18 strain (AID 175). Particulars: S. cerevisiae mlh1 rad18 strain growth inhibition, active compounds read high. The gist of the method: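 Cells of a genetically altered yeast strain, deficient in DNA damage repair, were treated with compound. Their growth was then compared with that of vehicle-treated cultures to give inhibition.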

The mark [7] stands for this setting: at 5.0 µM (retest, dose inferred, filed as 0.5).
[8] abbreviates: at 50.0 µM (retest, dose inferred, filed as 5.0).

Compounds without any hit were thinned out: in the full panel of roughly 79,000, 15% have a hit. Values without a mark were called inactive. The source made the active and inactive calls. Cut-off read from the data, not from the text of the source: active = growth inhibition above about 70%; inactive = the rest.

As to `O=C1OC(c2ccccc2)N/C1=C\c1ccc2c(c1)OCO2` (stereo not given), the growth inhibition in experiment [1] (setting [7]) was 34%; in experiment [1] (setting [8]), 53%; in experiment [1] (at 50.0 µM), -45.7%; in experiment [2] (setting [7]) it was 17%; in experiment [2] (setting [8]), 20%; in experiment [2] (at 50.0 µM), -53.1%. The growth inhibition in experiment [3] (setting [7]) was 22%; in experiment [3] (setting [8]), 24%; in experiment [3] (at 50.0 µM), -8.55%; in experiment [4] (setting [7]) it was 11%; in experiment [4] (setting [8]), 21%; in experiment [4] (at 50.0 µM), 3.55%. Also, the growth inhibition in experiment [5] (setting [7]) is 22%; in experiment [5] (setting [8]), 19%; in experiment [5] (at 50.0 µM), -14.7%; in experiment [6] (setting [7]) it was 18%; in experiment [6] (setting [8]), 26%; in experiment [6] (at 50.0 µM), -6.95%.

Take `CCCCCCCCCCCCCCCC(=O)N(CCCN(CC)CC)C(C)CCCN(CC)CC` (stereo not given): the growth inhibition in experiment [1] (setting [7]) is 90% (active); in experiment [1] (setting [8]), 98% (active); in experiment [1] (at 50.0 µM), 60.1%; in experiment [2] (setting [7]), 28%; in experiment [2] (setting [8]), 99% (active); in experiment [2] (at 50.0 µM) it was 71.9% (active). The growth inhibition was 51% in experiment [3] (setting [7]); 99% (active) in experiment [3] (setting [8]); 44.9% in experiment [3] (at 50.0 µM); 36% in experiment [4] (setting [7]); 99% (active) in experiment [4] (setting [8]); 76.4% (active) in experiment [4] (at 50.0 µM). Further, the growth inhibition in experiment [5] (setting [7]) was 53%; in experiment [5] (setting [8]), 99% (active); in experiment [5] (at 50.0 µM), 19.6%; in experiment [6] (setting [7]), 85% (active); in experiment [6] (setting [8]), 97% (active); in experiment [6] (at 50.0 µM), 17.7%.

As for `COc1ccccc1NC(=O)C1=C(C)NC(C)=C(C(=O)Nc2ccccc2OC)C1c1ccc(OC)c(OC)c1`, the growth inhibition in experiment [1] (setting [7]) was 9%; in experiment [1] (setting [8]) it was 50%; in experiment [1] (at 50.0 µM), 55.9%; in experiment [2] (setting [7]), -3%; in experiment [2] (setting [8]), 43%; in experiment [2] (at 50.0 µM), 26.6%. The growth inhibition is 9% in experiment [3] (setting [7]); 48% in experiment [3] (setting [8]); 49.9% in experiment [3] (at 50.0 µM); -4% in experiment [4] (setting [7]); 31% in experiment [4] (setting [8]); -38.9% in experiment [4] (at 50.0 µM). Also, the growth inhibition in experiment [5] (setting [7]) is -1%; in experiment [5] (setting [8]), 51%; in experiment [5] (at 50.0 µM), -3.55%; in experiment [6] (setting [7]) it was 2%; in experiment [6] (setting [8]), 38%; in experiment [6] (at 50.0 µM) it was 23.9%.

For the molecule `CC1(C)CCC2(C(=O)O)CCC3(C)C(=CCC4C5(C)CC(O)C(O)C(C)(C(=O)O)C5CCC43C)C2C1` (stereo not given), the growth inhibition in experiment [1] (setting [7]) was 99% (active); in experiment [1] (setting [8]) it was 99% (active); in experiment [1] (at 50.0 µM), 91.9% (active); in experiment [2] (setting [7]), 99% (active); in experiment [2] (setting [8]) it was 99% (active); in experiment [2] (at 50.0 µM), 94.6% (active). In addition, the growth inhibition was 99% (active) in experiment [3] (setting [7]); 99% (active) in experiment [3] (setting [8]); 93.2% (active) in experiment [3] (at 50.0 µM); 99% (active) in experiment [4] (setting [7]); 99% (active) in experiment [4] (setting [8]); 92.5% (active) in experiment [4] (at 50.0 µM). Besides, the growth inhibition in experiment [5] (setting [7]) was 99% (active); in experiment [5] (setting [8]) it was 99% (active); in experiment [5] (at 50.0 µM), 92.4% (active); in experiment [6] (setting [7]), 99% (active); in experiment [6] (setting [8]), 99% (active); in experiment [6] (at 50.0 µM) it was 91.9% (active).

As to `CC1=C(C(=O)Nc2ccccc2)C(c2cccc3ccccc23)C(C(=O)Nc2ccccc2)=C(C)N1`, the growth inhibition in experiment [1] (setting [7]) was -2%; in experiment [1] (setting [8]) it was 53%; in experiment [1] (at 50.0 µM), 71% (active); in experiment [2] (setting [7]) it was -17%; in experiment [2] (setting [8]) it was 51%; in experiment [2] (at 50.0 µM), 91% (active). The growth inhibition was 0% in experiment [3] (setting [7]); 41% in experiment [3] (setting [8]); 48.6% in experiment [3] (at 50.0 µM); -2% in experiment [4] (setting [7]); 64% in experiment [4] (setting [8]); 64.3% in experiment [4] (at 50.0 µM). Further, the growth inhibition in experiment [5] (setting [7]) was -7%; in experiment [5] (setting [8]) it was 53%; in experiment [5] (at 50.0 µM) it was 89% (active); in experiment [6] (setting [7]) it was -4%; in experiment [6] (setting [8]), 53%; in experiment [6] (at 50.0 µM) it was 58.7%.
